Screening results (PubChem)
Shn3 3UTR inh – inhibitors of Schnurri-3 3'UTR reporter in osteoblasts. Clone20 osteoblast Shn3 3'UTR firefly luciferase, 24 h. inhibition, % at 12.5 µM. 360,000 tested, 0.52% active;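 active means mean inhibition of at least 75% with every replicate also reaching 75%; inconclusive means mean inhibition at least 75% but some replicate below; inactive means mean inhibition below 75%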;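 further: 0% = median of neutral control wells and 100% = pilot-screen positive control compound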
LMP1 NFkB inh – Epstein-Barr LMP1 NF-kappaB reporter inhibition | inhibition, % at 12.5 µM | AID 504558 | LMP1-induced NF-kappaB luciferase reporter cells, luminescence | 350,000 tested, 0.69% active; in the data active means inhibition above about 41%; inconclusive means no clear call, values can overlap the other calls;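 further: 0% = neutral control wells and 100% = reference inhibitor control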
TRPM1 prom inh – MITF TRPM1 promoter inhibition in SK-MEL-5 cells. SK-MEL-5 TRPM1 promoter luciferase, 24 h. inhibition, % at 12.5 µM. 330,000 tested, 0.83% active. AID 488899;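 active means mean inhibition across replicates of 60% or more, whatever share of single replicates reaches that level; inconclusive means some that reach 60%, reason not given; inactive means mean inhibition across replicates below 60%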
697 NFkB inh – inhibitors of the PMA/ionomycin-induced NF-kB reporter in 697 B cells. 697 B-cell NF-kB luciferase reporter, 16 h. 330,000 tested, 0.33% active. inhibition, % at 4 µM. AID 435022; in the data active means inhibition above about 35%
Gli-Sufu block – Gli-Sufu pathway antagonism; 340,000 tested, 0.74% active; Sufu-KO-LIGHT fibroblasts, Gli luciferase reporter luminescence; AID 588413; inhibition, % at 5 µM;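 active means inhibition above about 55%, limit read from the data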;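 further: 0% = DMSO-treated cells and 100% = wells with medium but no cells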
Jurkat NFkB inh – lowers PMA/ionomycin-induced NF-kB signal in Jurkat cells; PMA/ionomycin-induced NF-kB luciferase reporter, luminescence; inhibition, % at 4 µM; 330,000 tested, 0.53% active; in the data active means inhibition above about 50%
Active calls of the source: *; ? = inconclusive; · = not tested or not shown. Sampled rows, rich in hits. Any-hit rate of the full collection: about 2.3%.

SMILES	Shn3 3UTR inh	LMP1 NFkB inh	TRPM1 prom inh	697 NFkB inh	Gli-Sufu block	Jurkat NFkB inh
COc1ccc(-c2nn(-c3ccccc3)cc2C(=O)N/N=C/c2ccc([N+](=O)[O-])o2)cc1	26.7	-67.7	89.7*	16.8	29.3	15.4
CCN1CCN(Cc2ccc(NC(=O)c3cc(NC(=O)c4cc(-c5ccc(OC)cc5)n[nH]4)cc(OC)c3)cc2C(F)(F)F)CC1	9.2	-1.9	98.9*	-0.8	27.7	-42.3
Cc1noc(C)c1S(=O)(=O)Nc1ccc2c(c1)C(=O)N([C@H](C)CO)C[C@H](C)[C@H](CN(C)S(=O)(=O)c1ccc(Cl)cc1)OCCCC[C@@H](C)O2	12.5	·	·	·	·	·
COc1cc(Cl)cc(/C=N\NC(=O)c2ccc3c(c2)OCO3)c1O	88.0*	31.3	·	·	·	·
CCOc1cccc(/C=N/NC(=O)c2cc(C3CC3)[nH]n2)c1O	94.5*	-3.9	61.4*	-29.4	25.8	13.1
Cc1ccnc2c1ccc1ccccc12	-15.7	6.1	-12.5	9.3	-4.7	-2.2
Cc1nn(-c2ccccc2)c(C)c1NC(=O)COC(=O)c1ccc(O)cc1O	5.4	-7.4	-2.4	-3.5	6.3	3.3
CC(C)c1nc(N2CCN(C(=O)c3ccco3)CC2)c(C#N)c2c1COC(C)(C)C2	25.2	-7.9	24.1	17.1	17.2	-2.8
Cc1cc(C)c2c(c1)cc(C)c1nnc(SCC(=O)Nc3ccc(S(=O)(=O)N4CCCCC4)cc3)n12	-14.2	-3.5	8.7	-14.5	15.2	-9.5
COc1ccc(Nc2nc(Nc3ccc(OC)cc3)nc(-n3[nH]c(=O)c(C)c3C)n2)cc1	81.4*	26.7	3.0	18.1	-24.7	18.7
O=C(CCl)Nc1cccc(-c2cnc3ccccc3n2)c1	-262.1	-31.7	72.5*	-74.3	-20.3	27.3
C=CCN(CC=C)C(=O)C1CCN(Cc2ccc(OCc3ccccc3)cc2)CC1	2.9	5.0	-5.6	10.8	36.0	-7.7
COC(=O)c1c(NC(=O)COc2ccc(Cl)cc2)sc2c1CC(C)(C)NC2(C)C	74.4	-128.1	81.6*	-1.0	22.8	27.8
O=C(c1ccccc1)C(CCC(CN1CCOCC1)C(=O)c1ccccc1)CN1CCOCC1 (configuration not stated)	97.1*	50.1*	74.8*	3.2	-0.2	24.5
Cn1c(N)c(C(=O)COC(=O)[C@H](Cc2ccccc2)N2C(=O)c3ccccc3C2=O)c(=O)n(C)c1=O	0.1	-4.2	7.9	-28.2	9.9	-9.2
O=C(Nc1cc(Cl)cc(Cl)c1)c1cccnc1	6.1	11.6	-5.5	8.3	6.7	2.4
CC1(C)CC(=O)C=C(NC2=CC3OC(c4ccccc4)OCC3OC2=O)C1 (configuration not stated)	7.3	-23.7	70.8*	1.0	15.2	32.3
COc1ccc(-c2nnc(SCCC(=O)O)n2-c2ccccc2)cc1OC	-1.7	-4.3	-5.5	22.6	-2.4	4.0
O=C(NCc1ccccc1Cl)C1CCC(=O)N(CCCN2CCCC2=O)C1 (configuration not stated)	-9.0	-21.0	7.0	6.4	2.5	2.1
O=C(NC(=S)NNC(=O)c1cnccn1)c1ccc(F)cc1	66.0	16.0	-2.5	23.2	5.7	7.4
COC(=O)C1=NNC(C(=O)c2ccco2)C1c1ccccc1 (configuration not stated)	13.7	3.6	3.5	14.0	-8.2	9.0
O=C(Nc1cc(S(=O)(=O)N2CCOCC2)ccc1Cl)c1ccncc1	-18.1	69.2*	3.0	-5.7	4.5	9.9
CC(C)=N/N=c1\scc(C)n1Cc1ccco1	-23.7	2.4	4.0	-3.5	-10.6	-2.5
COc1ccc(-c2nc(CS(=O)CC(=O)NCc3ccc(Cl)cc3)c(C)o2)cc1 (configuration not stated)	10.4	43.7*	5.1	-2.5	3.8	-9.0
CCCCN(C(=O)CSCC(=O)Nc1cccc(C)c1)c1c(N)n(CCCC)c(=O)[nH]c1=O	-8.0	-1.6	-3.8	-17.6	-11.4	-3.4
SMILES	Shn3 3UTR inh	LMP1 NFkB inh	TRPM1 prom inh	697 NFkB inh	Gli-Sufu block	Jurkat NFkB inh
O=C(N/N=C/c1ccc(O)cc1O)c1ccc(NC(=O)C2CCCCC2)cc1	50.0	2.2	67.3*	-37.4	5.9	31.1
Cn1c(=O)c2[nH]c(N=Nc3ccc(N)cc3N)nc2n(C)c1=O	-1.9	51.1*	10.3	7.5	3.7	-1.8
CN1CCN(c2ccccc2NC(=O)c2c(F)cccc2F)CC1	-15.3	9.4	-7.0	-50.3	8.3	-15.1
COc1cc2c(cc1OC)-c1cc(Nc3ccc4c(c3)OCCO4)nc(=O)n1CC2	21.2	51.1*	-7.4	-12.2	33.7	11.1
COCCOC(=O)C1=C(C)NC(=O)NC1c1cn(-c2ccccc2)nc1-c1cccs1 (configuration not stated)	-2.7	-1.2	-15.5	5.7	-8.7	5.7
O=[N+]([O-])c1c(Nc2ccccn2)cc(Cl)c2nonc12	95.2*	54.3*	75.7*	14.2	3.9	10.3
CC(C)CCNC(=S)Nc1ccc2nc3n(c(=O)c2c1)CCCCC3	-12.4	62.7*	-16.2	1.6	-8.0	-13.4
c1ccc(-c2nnc(-c3ccccc3)c(-c3c[nH]c4ccccc34)n2)cc1	2.2	-6.1	-17.1	-128.3	2.9	-31.2
CC1CCCCN1C(=S)NCc1ccco1 (configuration not stated)	-4.3	8.8	7.8	-11.4	36.1	-11.1
CCN1CCN(Cc2ccc(NC(=O)c3cc(NC(=O)c4cc5cccc(OC)c5o4)cc(OC)c3)cc2C(F)(F)F)CC1	98.6*	-102.7	18.0	-7.5	-2.6	-9.5
CCOC(=O)c1cccc(NC2c3ccccc3C(=O)N2Cc2ccco2)c1 (configuration not stated)	90.4*	10.9	13.5	-5.4	36.9	11.0
COc1cc(OC)c2cc(C(=O)N/N=C/c3cccc(OC)c3O)[nH]c2c1	95.6*	-2.6	53.5	-20.2	13.5	-6.6
COc1ccc2c(c1)OC(=O)CC2c1cc(OC)c(OC)c(OC)c1 (configuration not stated)	-13.3	88.9*	6.2	1.2	-2.5	·
O=C(Cn1ncc(Cl)c(Cl)c1=O)N1CCc2ccccc21	55.4	13.3	99.3*	·	·	·
CCN(CC)S(=O)(=O)c1cccc(C(=O)N/N=C(\C)c2ccc(O)cc2O)c1	93.5*	-15.5	70.9*	4.6	-3.7	24.6
CCc1nc(C)cn1S(=O)(=O)c1ccc(Br)cc1	14.2	0.6	3.1	4.1	-10.6	-2.2
S=C(NNc1ccnc2cc(Cl)ccc12)Nc1ccc(Cl)cc1Cl	87.9*	10.9	64.5*	-27.3	19.5	10.6
O=C(N/N=C/c1c[nH]c2ccccc12)c1[nH]c2ccc(Br)cc2c1-c1ccccc1	-44.6	7.4	?	·	47.7	·
O=c1c(Cl)c(Cl)cnn1Cc1nnc(-c2ccc(Cl)cc2)o1	65.1	-81.5	87.2*	·	13.5	·
CC(C)N(CCC(=O)c1ccc2ccccc2c1)Cc1ccccc1	93.9*	7.1	-0.1	6.8	4.3	-2.1
